Bioassay records as filed in PubChem BioAssay.
This is a sample that favours compounds with a hit; in the whole collection about 12% have one here.
L3MBTL1 block – L3MBTL1 (human) inhibition. AlphaScreen L3MBTL1–H3K9me1 peptide binding. hit rate 0.66% among 230,000. Potency, µM (highest dose often 57.1 µM), without a hit: at the top dose activity, negative = inhibition, usual class: inhibitors; also: % is scaled to controls: 0 for no effect and ±100 for the full control effect; nearly all actives have a fitted effect of over 60% in size
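L3MBTL1 50 nM + b-AHA-H3(1-15)K9me1 75 nM, 30 min RT; compound added, 30 min RT; streptavidin donor/Ni-chelate acceptor beads 10 ug/mL each final, 30 min RT dark; AlphaScreen read.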
HP1b chromo inh – HP1-beta chromodomain-methylated histone interaction inhibition | P83916 | AlphaScreen HP1-beta / biotin-H3K9me3 peptide binding | Potency, µM (doses to about 114 µM), without a hit: top-dose activity change, negative = inhibition, most hits filed as inhibitors | hit rate 0.56% among 390,000 | AID 540317; also: nearly all actives have a fitted effect of over 70% in size
Target sequence (P83916 whole entry, looked up): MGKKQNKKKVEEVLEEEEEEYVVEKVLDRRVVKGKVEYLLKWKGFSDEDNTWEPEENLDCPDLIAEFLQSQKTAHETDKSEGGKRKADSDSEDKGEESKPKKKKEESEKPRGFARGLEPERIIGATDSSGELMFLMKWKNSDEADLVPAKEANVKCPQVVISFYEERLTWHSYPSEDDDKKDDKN
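HP1-beta protein (50 nM final) preincubated 30 min at room temperature with biotinylated H3(1-18)K9me3 peptide (50 nM) in PBS pH 7.4, 0.01% Tween-20, then compound added for 30 min. AlphaScreen streptavidin donor/nickel chelate acceptor beads (10 ug/mL final), 30 min dark, luminescence read.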
JMJD2A Tudor inh – JMJD2A Tudor domain (human) inhibition | AlphaScreen JMJD2A-Tudor / H3K4me3 peptide binding | Potency, µM (doses to about 114 µM), for the others: at the top dose activity change, negative = inhibition, hits mostly inhibitors | hit rate 4.4% among 390,000 | O75164; also: % is scaled to controls: 0 for no effect and ±100 for the full control effect; nearly all actives have a fitted effect of over 50% in size
BAZ2B inh – BAZ2B (human) inhibition; Q9UIF8; AlphaScreen BAZ2B-H3K14Ac peptide displacement; Potency, µM (top dose mostly 114 µM), for inactives: at the top dose activity change, negative = inhibition, most hits filed as inhibitors; hit rate 4.4% among 360,000; AID 504333; also: % is scaled to controls: 0 for no effect and ±100 for the full control effect; nearly all actives have a fitted effect of over 60% in size
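Inhibition is scored as reduced AlphaScreen emission. The BAZ2B/b-H3(5-23)K14Ac complex (50 nM each) in PBS pH 7.4, 0.01% Tween-20 meets compound (up to 110 uM) for 30 min at RT before bead addition.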
Sfp PPTase inh – Sfp phosphopantetheinyl transferase inhibition | Q9F4F7 | Biochemical Sfp PPTase activity, qHTS | Potency, µM, for inactives: largest response in the series, negative = inhibition, usual class: inhibitors | hit rate 3.5% among 310,000;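 also: the enzyme is Sfp with the accession as filed and its product quenches rhodamine fluorescence; 0% = enzyme reaction without inhibitor and -100% = no enzyme wells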
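Reaction rates are the 30-min fluorescence difference (ex 525, em 598 nm) in wells containing 15 nM Sfp, 5 uM rhodamine-CoA and 12.5 uM BHQ-2-YbbR at pH 7.6 with 10 mM MgCl2.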
G9a inh – inhibitors of human histone lysine methyltransferase G9a; G9a H3K9 monomethylation, AlphaScreen, 2 h; Potency, µM (titrated, usually from 102 µM), for inactives: top-dose activity, negative = inhibition, actives largely listed as inhibitors; hit rate 8.8% among 350,000; AID 504332; also: % is scaled to controls: 0 for no effect and ±100 for the full control effect; nearly all actives have a fitted effect of over 75% in size
Target sequence (Q96KQ7 913-1193 limits assumed): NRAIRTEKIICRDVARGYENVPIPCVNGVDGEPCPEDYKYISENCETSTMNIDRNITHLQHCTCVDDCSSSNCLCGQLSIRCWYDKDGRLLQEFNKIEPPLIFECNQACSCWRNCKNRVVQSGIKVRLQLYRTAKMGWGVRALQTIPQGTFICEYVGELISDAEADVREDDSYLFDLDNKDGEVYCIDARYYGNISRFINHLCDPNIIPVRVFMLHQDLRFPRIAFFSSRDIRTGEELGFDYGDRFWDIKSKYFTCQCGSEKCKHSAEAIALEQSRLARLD
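G9a (20 nM) preincubated 15 min RT with compounds, then 500 nM biotinylated H3K9 peptide and 20 uM SAM added; 2 h RT reaction. Monomethyl-H3K9 product detected by AlphaScreen with anti-H3K9me1 antibody, streptavidin donor and anti-rabbit IgG acceptor beads.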
Starred values were filed as active, the others as inactive; ? = inconclusive; . = not tested or not shown; [ ] = another dose, or the depositor's remark. Calls follow the shape of the dose curve; as a rule, active = well fitted curve in the direction sought with a large enough effect; inconclusive = small, poorly fitted or top-dose-only effect, or another doubt; inactive = no such curve, though single readings can be large; an effect the other way counts as inactive or inconclusive. Potency is read from the fitted curve at half-maximal effect.

SMILES | L3MBTL1 block | HP1b chromo inh | JMJD2A Tudor inh | BAZ2B inh | Sfp PPTase inh | G9a inh
CN(Cc1nccn1C)C(=O)C1CCC(=O)N(Cc2cccc(C(F)(F)F)c2)C1 (stereo unspecified) | . | 28% | -15% | -2% | 13% | 10%
CCOc1cc(C(=O)OCC(=O)NCc2ccco2)cc(OCC)c1OCC | ? | ? | 56µM* | 28µM* | -11% | 50µM*
O=C(NCCc1nc2ccccc2n1CCO)C1CCCCC1 | . | . | -11% | . | . | .
COc1ccc(CCNC(=O)CN2CCN(Cc3ccccc3F)C2=O)cc1OC | 2% | -17% | -20% | -2% | 21% | 13%[59 µM]
Cc1cccnc1NC(=O)c1cccc(NC(=O)CC2SC(N3CCCCC3)=NC2=O)c1 (stereo unspecified) | -4% | 23% | -8% | 13% | . | 13%[12.7 µM]
CN(C)c1ccc(/C=C/c2cc[n+](C)cc2)cc1 | . | -27% | -20% | ? | 3% | 10µM*
COc1ccc(C(=O)NCC(c2ccco2)S(=O)(=O)c2ccc(F)cc2)cc1 (stereo unspecified) | . | -9% | -7% | -2% | . | 4%[59 µM]
Oc1[nH]c2ccccc2c1N=Nc1cccc(Cl)c1 | . | 61% | -24% | -9% | 2% | -17%[2.33 µM]
CCCCN(C(=O)Cc1ccc2c(c1)OCCO2)c1c(N)n(CC(C)C)c(=O)[nH]c1=O | -9% | 34% | -2% | -19% | . | -19%
COC(=O)c1ccc2c(=O)[nH]c(COC(=O)c3[nH]c(C)c(C(C)=O)c3C)nc2c1 | 2% | -26% | -29% | . | . | .
O=C(NCc1ccc(Cl)cc1)N1CCc2ccccc2C1 | . | 32% | 1% | 5% | 11% | 27%
CC(=NNC(=S)N1CCCCCC1)c1cccc2cccnc12 | . | 50µM* | 20µM* | . | . | .
CCOc1cccc(C2C=C(c3ccc4c(c3)OCO4)NC(c3ccc(F)cc3)N2)c1O (stereo unspecified) | . | -18%[57 µM] | ? | . | . | .
CCCn1c(SCC(=O)Nc2ccccc2N2CCCCC2)nc2c1c(=O)n(C)c(=O)n2C | -5% | 2% | -22% | 1% | 35µM* | 21%[59 µM]
O=C1CN(S(=O)(=O)c2ccc(Br)cc2)c2ccccc2N1 | -1% | 26% | -10% | 3% | 10% | -4%
Cc1ccc(NC(=S)NNC(=O)Nc2ccccc2)cc1 | -10% | 19% | -11%[11.4 µM] | -31% | ? | ?
COCCNc1cc(-c2ccccc2C(F)(F)F)ncn1 | . | . | . | . | -26% | .
O=C(CCc1nc2ccccc2[nH]1)NCc1ccc2c(c1)OCO2 | 25% | 40% | 10% | 2% | -4% | -127%
CC(C)c1ccc(C2Sc3ccccc3NC3=C2C(=O)c2ccccc23)cc1 (stereo unspecified) | . | ? | 11µM* | 8.9µM* | . | ?
COc1ccc(OC)c(C(=O)c2c(C)oc3cc([N+](=O)[O-])c(O)c([N+](=O)[O-])c23)c1 | ? | -24% | -35% | ? | 56µM* | ?
CC(C(=O)Nc1cccc([N+](=O)[O-])c1)[n+]1ccccc1 (stereo unspecified) | 1% | 27% | -15% | ? | 20µM* | .
Cc1ccc(C)c(N2CCN(C(c3ccc(N(C)C)cc3)c3nnnn3C(C)(C)C)CC2)c1 (stereo unspecified) | -11% | -42% | ? | -8% | 0% | 4.5µM*
C=CCn1c(-c2ccc(OC)cc2)csc1=Nc1c(C)n(C)n(-c2ccccc2)c1=O | . | -10% | ? | ? | -4% | ?
Cc1cc2c(cc1C)CN(c1ccccc1)C2 | -18% | 25% | ? | -27% | -29% | 7.1µM*
Nc1nc2ncc(C(=O)c3cc(Cl)cc(Cl)c3O)cc2s1 | -7% | ? | ? | -27% | -13% | 50µM*
SMILES | L3MBTL1 block | HP1b chromo inh | JMJD2A Tudor inh | BAZ2B inh | Sfp PPTase inh | G9a inh
Cc1nn(-c2ccccc2)c(N)c1N=Nc1ccc2ccccc2c1 | -28% | ? | 40µM* | 13µM* | ? | 40µM*
COC(=O)c1ccccc1NC(=O)c1ccc(COc2ccccc2)o1 | . | 144% | 27% | 8% | ? | 12%[59 µM]
CC(C)NCc1c(O)c(Br)cc2oc3c(c12)CCCC3 | 1% | 8% | -35% | 5% | 4% | ?
O=C(C1CC(=O)N(c2ccc(F)cc2)C1)N1CCN(c2ccc(F)cc2)CC1 (stereo unspecified) | . | 9% | -17% | -13% | -7% | .
Cc1ccc(S(=O)(=O)CCC(=O)Nc2nnc(-c3cccs3)o2)cc1 | 0% | 36% | 11µM* | ? | . | -29%
Cc1ccc(S(=O)c2ccc(NC(=O)C3CC3)cc2C#N)cc1 (stereo unspecified) | 25% | -18% | 14µM* | -1% | 17% | 2%
Cc1ccc(-c2c(C#N)c(N)nc3c2CCCCCC3)o1 | 5% | 20% | -8% | 4% | 3% | -37%[59 µM]
Cc1cccc(C[C@H](C(=O)O)N2C(=O)c3ccc(C(=O)O)cc3C2=O)c1 | 4% | . | ? | 1% | 35% | 5%[12.7 µM]
CC(=O)c1ccc(NC(=S)NC(=O)/C=C/c2ccccc2)cc1 | 50% | 14% | -20% | -6% | 0% | .
O=C(/C=C/c1ccccc1)OC1CC(O)C2(O)C=CO[C@@H](OC3OC(CO)C(O)C(O)C3O)C12 (stereo partly specified) | . | . | . | . | 21% | -15%[2.33 µM]
CN(C)c1ccc(NC(=O)COC(=O)Cn2nnc3ccccc32)cc1 | ? | -6% | -27% | -36% | 6% | 40µM*
Cc1ccc(SCCN2CCN(C)CCC2=O)cc1 | . | 39% | -6% | 6% | 12% | -5%[59 µM]
CCN(CC)CCNC(=O)CCn1c(=S)[nH]c2cc3c(cc2c1=O)OCO3 | 2% | 17% | 50µM* | 13% | -12% | 21%[12.7 µM]
CSCCC(NC(=O)c1ccc(Cl)cc1)C(=O)O (stereo unspecified) | . | 44% | -6% | 8% | 14% | -41%
CCOC(=O)c1c(C)[nH]c(C)c1S(=O)(=O)N1CCC(C(=O)N2CCN(c3ccc(F)cc3)CC2)CC1 | . | 9% | -27% | ? | . | 4%[59 µM]
Nc1ccc(S(=O)(=O)Nc2nc3ccccc3o2)cc1 | -4% | -4% | -23% | ? | 50µM* | .
Cc1ccc(NC(=O)c2ccc3c(c2)NC(=O)CS3)nc1 | -4% | ? | -21% | -18% | . | 10µM*
COc1ccc(N2C(S)=C(C#N)C(=O)NC2c2ccc(OC)c(OC)c2)cc1 (stereo unspecified) | -4% | 47% | -16% | -13% | 22µM* | ?
CC(=O)N1CCCc2cc(S(=O)(=O)N3CCCC(C)C3)ccc21 (stereo unspecified) | . | 48% | -17% | -3% | 22% | 0%
CCCCNc1ncnc2oc(-c3ccco3)c(-c3ccco3)c12 | . | ? | 50µM* | . | . | .
C/C(=N\N(Cc1ccccc1)c1ccccc1)c1cccnc1 | -23% | -3% | ? | ? | -13% | ?
CC1CCCCC1NCC(=O)Nc1ccccc1-c1ccccc1 (stereo unspecified) | 4% | -14% | -13%[11.4 µM] | ? | 79µM* | 6.3µM*
CCN(Cc1ccccc1)C(=O)C1CCN(Cc2ccc(SC)cc2)CC1 | -7% | ? | 20µM* | -22% | 8% | 0%
CCOC(=O)c1cc2c(=O)n3ccccc3nc2n(Cc2ccco2)c1=NC(=O)c1ccccc1OCC | . | 16% | -3% | . | 45µM* | -50%
